Test results from PubChem BioAssay AID1159580 (chemical genetic matrix, 2015).
The whole screen tested about 5,500 compounds, of which about 2,000 (36%) were called active. Another 18% or so got no clear call; they are omitted. Rule as the data show it: active = normalized growth mostly below about 0.91 (no sharp cut-off); inconclusive = no clear call, values can overlap the other calls; inactive = mostly above about 0.92. Some of the results follow.

Test: chemical genetic growth profiling, strain panel (AID 1159580);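 also: tested at 20 µM; growth read once vehicle control cultures reached saturation at 30 °C; 1 = growth at the plate median or of vehicle wells; lower values mean less growth of the strain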
Conditions: growth OD

Measured: normalized growth

O=c1c(O)c(-c2ccccc2)oc2cc(O)ccc12
active: S. cerevisiae deletion strains, locus YKL085W, strain MDH1 (second series), hits give low values 0.911 | S. cerevisiae deletion strains, locus YKL085W, strain MDH1, hits give low values 0.911 | S. cerevisiae deletion strains, locus YKL160W, strain elf1, hits give low values 0.772 | S. cerevisiae deletion strains, locus YKL190W, strain CNB1, hits give low values 0.4 | S. cerevisiae deletion strains, locus YKR001C, strain vps1, hits give low values 0.708 | S. cerevisiae deletion strains, locus YKR026C, strain gcn3, hits give low values 0.879 | S. cerevisiae deletion strains, locus YKR091W, strain srl3, hits give low values 0.834 | S. cerevisiae deletion strains, locus YLL001W, strain dnm1, hits give low values 0.827 | S. cerevisiae deletion strains, locus YLL026W, hits give low values 0.558 | S. cerevisiae deletion strains, locus YLL041C, strain sdh2, hits give low values 0.85 | S. cerevisiae deletion strains, locus YLR027C, strain aat2, hits give low values 0.701 | S. cerevisiae deletion strains, locus YLR039C, strain RIC1, hits give low values 0.236 | S. cerevisiae deletion strains, locus YLR058C, strain SHM2, hits give low values 0.514 | S. cerevisiae deletion strains, locus YLR221C, strain rsa3, hits give low values 0.759 | S. cerevisiae deletion strains, locus YLR258W, strain gsy2, hits give low values 0.699 | S. cerevisiae deletion strains, locus YLR262C, strain YPT6 (second series), hits give low values 0.341 | S. cerevisiae deletion strains, locus YLR262C, strain YPT6, hits give low values 0.263 | S. cerevisiae deletion strains, locus YLR268W, strain sec22, hits give low values 0.62 | S. cerevisiae deletion strains, locus YLR320W, strain mms22, hits give low values 0.674 | S. cerevisiae deletion strains, locus YLR330W, strain CHS5, hits give low values 0.663 | S. cerevisiae deletion strains, locus YLR342W, strain FKS1 (second series), hits give low values 0.51 | S. cerevisiae deletion strains, locus YLR342W, strain FKS1, hits give low values 0.765 | S. cerevisiae deletion strains, locus YLR357W, strain rsc2, hits give low values 0.717 | S. cerevisiae deletion strains, locus YLR370C, strain arc18, hits give low values 0.738 | S. cerevisiae deletion strains, locus YLR371W, strain rom2, hits give low values 0.636 | S. cerevisiae deletion strains, locus YLR384C, strain iki3, hits give low values 0.906 | S. cerevisiae deletion strains, locus YLR418C, strain cdc73, hits give low values 0.357 | S. cerevisiae deletion strains, locus YML016C, strain PPZ1, hits give low values 0.455 | S. cerevisiae deletion strains, locus YML032C, strain rad52, hits give low values 0.872 | S. cerevisiae deletion strains, locus YML120C, strain ndi1, hits give low values 0.887 | S. cerevisiae deletion strains, locus YML124C, strain tub3, hits give low values 0.827 | S. cerevisiae deletion strains, locus YMR058W, strain fet3, hits give low values 0.104 | S. cerevisiae deletion strains, locus YMR078C, strain ctf18, hits give low values 0.909 | S. cerevisiae deletion strains, locus YMR129W, hits give low values 0.838 | S. cerevisiae deletion strains, locus YMR205C, strain PFK2, hits give low values 0.639 | S. cerevisiae deletion strains, locus YMR223W, strain ubp8, hits give low values 0.685 | S. cerevisiae deletion strains, locus YMR231W, strain pep5, hits give low values 0.336 | S. cerevisiae deletion strains, locus YMR307W, strain GAS1, hits give low values 0.328 | S. cerevisiae deletion strains, locus YNL067W, strain RPL9B, hits give low values 0.496 | S. cerevisiae deletion strains, locus YNL071W, strain lat1, hits give low values 0.709 | S. cerevisiae deletion strains, locus YNL128W, strain TEP1, hits give low values 0.319 | S. cerevisiae deletion strains, locus YNL153C, strain GIM3, hits give low values 0.577 | S. cerevisiae deletion strains, locus YNL209W, strain ssb2, hits give low values 0.335 | S. cerevisiae deletion strains, locus YNL233W, strain BNI4, hits give low values 0.479 | S. cerevisiae deletion strains, locus YNL248C, strain rpa49, hits give low values 0.859 | S. cerevisiae deletion strains, locus YNL271C, strain bni1, hits give low values 0.858 | S. cerevisiae deletion strains, locus YNL307C, strain MCK1, hits give low values 0.745 | S. cerevisiae deletion strains, locus YNL322C, strain KRE1, hits give low values 0.415 | S. cerevisiae deletion strains, locus YNR049C, strain mso1, hits give low values 0.895 | S. cerevisiae deletion strains, locus YNR052C, strain pop2, hits give low values 0.713 | S. cerevisiae deletion strains, locus YOL006C, strain TOP1, hits give low values 0.167 | S. cerevisiae deletion strains, locus YOL147C, strain pex11, hits give low values 0.914 | S. cerevisiae deletion strains, locus YOR001W, strain rrp6, hits give low values 0.873 | S. cerevisiae deletion strains, locus YOR061W, strain CKA2, hits give low values 0.682 | S. cerevisiae deletion strains, locus YOR069W, strain VPS5, hits give low values 0.614 | S. cerevisiae deletion strains, locus YOR070C, strain gyp1, hits give low values 0.739 | S. cerevisiae deletion strains, locus YOR080W, strain dia2, hits give low values 0.777 | S. cerevisiae deletion strains, locus YOR083W, strain WHI5, hits give low values 0.695 | S. cerevisiae deletion strains, locus YOR106W, strain vam3, hits give low values 0.27 | S. cerevisiae deletion strains, locus YOR136W, strain idh2, hits give low values 0.909 | S. cerevisiae deletion strains, locus YOR184W, strain ser1, hits give low values 0.5 | S. cerevisiae deletion strains, locus YOR265W, strain rbl2, hits give low values 0.71 | S. cerevisiae deletion strains, locus YOR270C, strain vph1, hits give low values 0.306 | S. cerevisiae deletion strains, locus YOR290C, strain snf2, hits give low values 0.754 | S. cerevisiae deletion strains, locus YOR316C, strain cot1, hits give low values 0.903 | S. cerevisiae deletion strains, locus YPL051W, strain arl3, hits give low values 0.439 | S. cerevisiae deletion strains, locus YPL055C, strain LGE1, hits give low values 0.363 | S. cerevisiae deletion strains, locus YPL078C, strain atp4, hits give low values 0.845 | S. cerevisiae deletion strains, locus YPL106C, strain sse1, hits give low values 0.65 | S. cerevisiae deletion strains, locus YPL240C, strain hsp82, hits give low values 0.81 | S. cerevisiae deletion strains, locus YPL241C, strain CIN2, hits give low values 0.719 | S. cerevisiae deletion strains, locus YPR119W, strain clb2, hits give low values 0.931 | S. cerevisiae deletion strains, locus YPR163C, strain tif3, hits give low values 0.844 | S. cerevisiae deletion strains, locus YPR167C, strain met16, hits give low values 0.734 | S. cerevisiae deletion strains, strain wtn01, hits give low values 0.751 | S. cerevisiae strains, strain wild type, hits give low values 0.246
inactive: S. cerevisiae deletion strains, locus YKL009W, strain mrt4, hits give low values 0.932 | S. cerevisiae deletion strains, locus YKL068W, hits give low values 0.948 | S. cerevisiae deletion strains, locus YLR102C, strain apc9, hits give low values 0.935 | S. cerevisiae deletion strains, locus YLR113W, strain HOG1, hits give low values 1 | S. cerevisiae deletion strains, locus YMR125W, strain sto1, hits give low values 0.929 | S. cerevisiae deletion strains, locus YNL183C, strain NPR1, hits give low values 0.98 | S. cerevisiae deletion strains, locus YNL250W, strain rad50, hits give low values 0.927 | S. cerevisiae deletion strains, locus YNL298W, strain CLA4, hits give low values 0.914 | S. cerevisiae deletion strains, locus YNL322C, strain KRE1 (second series), hits give low values 0.971 | S. cerevisiae deletion strains, locus YOL012C, strain htz1 0.446 | S. cerevisiae deletion strains, locus YOR144C, strain elg1, hits give low values 0.94 | S. cerevisiae deletion strains, locus YOR231W, strain MKK1, hits give low values 1.03 | S. cerevisiae deletion strains, locus YPL256C, strain CLN2, hits give low values 1.06 | S. cerevisiae deletion strains, locus YPR141C, strain kar3, hits give low values 0.942
